Experimental data as given in PubChem BioAssay (NCI).
About 83,000 compounds went through this panel and 20% of them were active in at least one assay; those are over-represented in the sample as a whole.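 96-well plates, one dose, 48 hours. Percent growth reported; active if below 10.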 Values without a mark were called inactive. The source made the active and inactive calls.

Legend:
Assay in all cases: NCI-60 one-dose screen, 48 h (100 = growth as untreated, 0 = no growth, -100 = all killed)
Settings in all cases: 10 µM unless noted
[1] = system: SR leukemia
[2] = system: OVCAR-8 ovarian
[3] = system: OVCAR-5 ovarian
[4] = system: OVCAR-4 ovarian
[5] = system: SK-OV-3 ovarian
[6] = system: IGROV1 ovarian
[7] = system: OVCAR-3 ovarian
[8] = system: HS 578T breast
[9] = system: NCI/ADR-RES ovarian
[10] = system: RPMI-8226 leukemia

`CCc1nc2c(=O)[nH]cnc2o1` gave a growth [1] of 92.8%, a growth [2] of 111% and a growth [3] of 107%. For the same molecule, the growth [4] was 96.2%, the growth [5] was 110% and the growth [6] was 111%. The growth [7] was 111%, the growth [8] was 102% and the growth [9] was 101%.
`Fc1cccc(CNc2c3ccccc3nc3ccccc23)c1F` was tested, and the growth [1] was 38.2%, the growth [2] was 50.8% and the growth [3] was 73.3%. For the same molecule, the growth [4] was 49.9%, the growth [5] was 75.8% and the growth [6] was 52.7%. It also gave a growth [7] of 86.1%, a growth [8] of 87% and a growth [9] of 48.5%.
Molecule `O=C(NCCCN1CCOCC1)c1cccc(N2C(=O)/C(=C/c3ccc(F)cc3)SC2=S)c1` has a growth [1] of 98.9%, a growth [2] of 100% and a growth [3] of 104%. The growth [4] was 93.8%, the growth [5] was 108% and the growth [6] was 90.7%. It also gave a growth [7] of 99.5%, a growth [8] of 82.2% and a growth [9] of 98.5%.
With `COc1ccc2[nH]cc(-c3nc(-c4cn(C)c5c(Cl)nccc45)cs3)c2c1` the growth [1] was 13.9%, the growth [2] was 22.9% and the growth [3] was 97.4%. It also gave a growth [4] of 68.8%, a growth [5] of 60.1% and a growth [6] of 71.3%. The growth [7] was 77.6%, the growth [8] was 54.3% and the growth [9] was 11.1%.
Molecule `CC(C)(C)n1cc(-c2ccnc(NCCCNS(=O)(=O)c3ccc(F)cc3)c2)c(-c2cccc(F)c2)n1` has a growth [1] of 14.3%, a growth [2] of 54.8% and a growth [3] of 69%. It also gave a growth [4] of 79.2%, a growth [5] of 75.3% and a growth [6] of 68.6%. The growth [7] was 74.8%, the growth [8] was 78.9% and the growth [9] was 52%.
`OB(O)c1cccc(-c2nc3ccc4[nH]ncc4c3c3c2CCCC3)c1` gave a growth [1] of 32.2%, a growth [2] of 48.7% and a growth [3] of 78.3%. The growth [4] was 80.2%, the growth [5] was 7.93% (active) and the growth [6] was 47.2%. The growth [7] was 73.9%, the growth [8] was 0.588% (active) and the growth [9] was 87.6%.
Molecule `COc1cc2oc(-c3cccc(NC(=O)c4cccc(Br)c4)c3)cc(=O)c2c(OC)c1OC` has a growth [1] of 43.2%, a growth [2] of 34.8% and a growth [3] of 87.7%. The growth [4] was 58.7%, the growth [5] was 92.5% and the growth [6] was 58.8%. For the same molecule, the growth [7] was 66.5%, the growth [8] was 47.1% and the growth [9] was 53.1%.
In the case of `CS(=O)(=O)C1=CN(CCO)C(=O)N2CCCN=C12`, the growth [1] is reported as 115%, the growth [2] is reported as 108% and the growth [3] is reported as 99.4%. The growth [4] was 115%, the growth [5] was 97.5% and the growth [6] was 102%. The growth [7] was 105%, the growth [8] was 97% and the growth [9] was 106%.
With `O=C(NCc1ccccc1)Nc1ccccc1CNc1nc(Nc2ccc(OCCN3CCCC3)cc2)ncc1Cl` the growth [1] was 7.02% (active), the growth [2] was 89.9% and the growth [3] was 112%. The growth [4] was 81.2%, the growth [5] was 99.3% and the growth [6] was 100%. It also gave a growth [7] of 104%, a growth [8] of 98% and a growth [9] of 92.2%.
In the case of `Cc1nc2sc(C(=O)Nc3cccc(Cl)c3C)c(N)c2cc1C(=O)c1ccccc1`, the growth [1] is reported as 19.8%, the growth [2] is reported as 9.81% (active) and the growth [3] is reported as 31.1%. For the same molecule, the growth [4] was 63.3%, the growth [5] was 3.83% (active) and the growth [6] was 28.6%. For the same molecule, the growth [7] was -19.1% (active), the growth [8] was 12.2% and the growth [9] was 4.5% (active).
For `CC1=NN(c2nc(SCC(=O)Nc3nc4ccc(C)cc4s3)nc(-c3ccccc3)c2C#N)C(=O)C1`, the growth [1] was 87.2%, the growth [2] was 102% and the growth [3] was 92.6%. The growth [4] was 101%, the growth [5] was 106% and the growth [6] was 83.5%. For the same molecule, the growth [8] was 90.5% and the growth [9] was 100%.
`O=C(c1ccc(Cl)cc1)N1CCN(c2ccnc3cc(Cl)ccc23)CC1` showed a growth [1] of 122%, a growth [2] of 87.3% and a growth [3] of 93%. The growth [4] was 70.7%, the growth [5] was 93.6% and the growth [6] was 92.9%. For the same molecule, the growth [7] was 100%, the growth [8] was 99.3% and the growth [9] was 87.7%.
Molecule `Clc1ccc2c(c1)N(c1ncnc3ccc(-c4cnc5[nH]ncc5c4)cc13)CC2` has a growth [1] of 24.3%, a growth [10] of 16.9% and a growth [2] of 30%. For the same molecule, the growth [4] was 26.9%, the growth [5] was -1.55% (active) and the growth [7] was 24.5%. The growth [8] was -17% (active) and the growth [9] was 40.4%.
`CC(=O)N(N=Nc1ccccc1)c1cccc2ccccc12` gave a growth [1] of 74.1%, a growth [2] of 84.1% and a growth [4] of 94.5%. It also gave a growth [5] of 82.7%, a growth [6] of 62.9% and a growth [7] of 125%. The growth [8] was 101% and the growth [9] was 78.5%.
Molecule `CCN1CCN(Cc2cn(CC(=O)Nc3ccc4c(ccn4Cc4ccccc4)c3)nn2)CC1` has a growth [1] of 63.5%, a growth [2] of 99.7% and a growth [3] of 113%. It also gave a growth [4] of 97.4%, a growth [5] of 92.7% and a growth [6] of 105%. It also gave a growth [7] of 102%, a growth [8] of 100% and a growth [9] of 108%.
In the case of `O=C(Cn1cc(CN2CCCCCC2)nn1)Nc1ccc2c(ccn2Cc2ccccc2)c1`, the growth [1] is reported as 36.8%, the growth [2] is reported as 98.4% and the growth [3] is reported as 105%. The growth [4] was 87%, the growth [5] was 82.7% and the growth [7] was 95.7%. For the same molecule, the growth [8] was 88.5% and the growth [9] was 102%.
Molecule `CC(C)=CCC[C@](C)(O)[C@H]1CC[C@]2(C)[C@@H]1CC[C@@H]1[C@@]3(C)Cc4nccnc4C(C)(C)[C@@H]3CC[C@]12C` has a growth [1] of 43.7%, a growth [2] of 101% and a growth [3] of 89.9%. It also gave a growth [4] of 90.1%, a growth [5] of 84.1% and a growth [6] of 104%. The growth [7] was 90.3%, the growth [8] was 97.6% and the growth [9] was 83.6%.
`CCN1CC(=O)N(/N=C2\C(=O)Nc3ccccc32)C1=S` showed a growth [1] of 83.1%, a growth [2] of 95.4% and a growth [3] of 97.2%. For the same molecule, the growth [4] was 97.2%, the growth [5] was 78.4% and the growth [6] was 55.3%. For the same molecule, the growth [7] was 98.1%, the growth [8] was 83% and the growth [9] was 103%.
`Cc1ccc(Sc2nnc(/N=C3\C(=O)Nc4ccccc43)s2)cc1` was tested, and the growth [1] was 91.4%, the growth [2] was 101% and the growth [3] was 102%. The growth [4] was 113%, the growth [5] was 110% and the growth [6] was 88.6%. For the same molecule, the growth [7] was 106%, the growth [8] was 97.5% and the growth [9] was 101%.
`Nc1nc2c([nH]1)c1[nH]c3ccccc3c1c1[nH]c3ccccc3c21` was tested, and the growth [1] was -24.9% (active), the growth [2] was 57.5% and the growth [3] was 85.9%. The growth [4] was 66.8%, the growth [5] was 86.1% and the growth [6] was 58.9%. The growth [7] was 36.6%, the growth [8] was 47.2% and the growth [9] was 86.5%.
`COc1ccc2[nH]cc(C(c3cc(F)cc(F)c3)c3c[nH]c4ccc(OC)cc34)c2c1` gave a growth [1] of 46.8%, a growth [2] of 87.2% and a growth [3] of 85%. The growth [4] was 93.9%, the growth [5] was 94.8% and the growth [6] was -7.1% (active). The growth [7] was 89.9%, the growth [8] was 67.2% and the growth [9] was 72.9%.
In the case of `CC1=C(Nc2ccc(N3CCN(C)CC3)cc2)C(=O)c2cncnc2C1=O`, the growth [1] is reported as 26.2%, the growth [10] is reported as 41.8% and the growth [2] is reported as 2.2% (active). For the same molecule, the growth [4] was -98.1% (active), the growth [5] was 111% and the growth [7] was -34.8% (active). The growth [8] was 126% and the growth [9] was 18.1%.
`COc1cc(-c2cc(-c3ccc(N(C)C)cc3)nc(N3CCC(O)CC3)c2C#N)cc(OC)c1OC` gave a growth [1] of 13.4%, a growth [2] of 16.4% and a growth [3] of 20.6%. For the same molecule, the growth [4] was 50.8%, the growth [5] was 35.3% and the growth [8] was 17%. The growth [9] was 14.9%.
`Fc1cc(F)cc(C(c2c[nH]c3ccccc23)c2c[nH]c3ccccc23)c1` was tested, and the growth [1] was 106%, the growth [2] was 102% and the growth [3] was 88.8%. The growth [4] was 116%, the growth [5] was 117% and the growth [6] was -6.52% (active). The growth [7] was 112%, the growth [8] was 82% and the growth [9] was 92.2%.
In the case of `N#Cc1c(N)nnn1Cc1cc(=O)oc2c1ccc1ccccc12`, the growth [1] is reported as 105%, the growth [2] is reported as 96.8% and the growth [3] is reported as 108%. It also gave a growth [4] of 108%, a growth [5] of 86% and a growth [6] of 101%. It also gave a growth [7] of 103%, a growth [8] of 101% and a growth [9] of 99.4%.
Work on `CNc1nc(S(=O)c2ccc(C#N)cc2)nc2ccccc12` (centres undefined) yielded a growth [1] of 29.4%, a growth [2] of 87.8% and a growth [3] of 81.2%. It also gave a growth [4] of 68.6%, a growth [5] of 98.6% and a growth [7] of 53.4%. It also gave a growth [8] of 79.9% and a growth [9] of 97.8%.
For `COc1cc(-c2cc(-c3cccs3)c(C#N)c(N3CCOCC3)n2)cc(OC)c1OC`, the growth [1] was -1.19% (active), the growth [2] was 74.3% and the growth [3] was 96.4%. For the same molecule, the growth [4] was 85.8%, the growth [5] was 141% and the growth [6] was 73.5%. It also gave a growth [7] of 149%, a growth [8] of 90.6% and a growth [9] of 58.2%.
In the case of `CN1C(=O)/C(=C/c2ccc(C(=O)Nc3ncc(Cc4ccc(Cl)cc4)s3)cc2)SC1=S`, the growth [1] is reported as 43.2%, the growth [2] is reported as 60.4% and the growth [3] is reported as 58.1%. It also gave a growth [4] of 54.9%, a growth [5] of 58% and a growth [6] of 44.4%. For the same molecule, the growth [7] was 27.2%, the growth [8] was 42% and the growth [9] was 37.5%.
